# Bioassay records deposited in PubChem by National Center for Advancing Translational Sciences (NCATS).
# GPT2 inhibitor: GPT2 alanine aminotransferase inhibition. Recombinant GPT2, coupled pyruvate oxidase/HRP Amplex Red fluorescence. Potency, µM (doses to about 57.7 µM), inactives show at the highest dose activity change, negative = inhibition, actives largely listed as inhibitors. hit rate 0.25% among 100,000; further: on the % scale 0 is the no-effect control and ±100 the full control effect; nearly all actives have a fitted effect of over 60% in size
#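 GPT2 10ng/uL, a-KG 250uM, L-Ala 2mM, HEPES pH7.5 + 0.0001% Tween; 30 min RT. Then Amplex mix (PO/HRP/ThPP), 30 min RT dark, fluorescence. AOA 50uM used as positive control.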
# 3T3 cytotox: cytotoxic compounds in NIH 3T3 cells. AID 1345082. hit rate 4.3% among 94,000. Potency, µM (titrated, usually from 96.7 µM), for inactives: top-dose activity change, negative = cytotoxicity, most hits filed as inhibitors. NIH 3T3 viability, CellTiter-Glo ATP luminescence, 48-72 h; further: on the % scale 0 is the no-effect control and ±100 the full control effect; nearly all actives have a fitted effect of over 55% in size
#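 Viability of NIH 3T3 cells after 48 or 72 hr compound treatment at 37 °C was assessed by CellTiter-Glo, with luminescence imaged following a 10 min room-temperature step.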
# FLuc inh: Photinus pyralis luciferase inhibition; purified P. pyralis luciferase, luminescence, biochemical; Potency, µM (doses to about 115 µM), hits mostly inhibitors; hit rate 2.5% among 76,000; AID 1347043; further: on the % scale 0 is the no-effect control and ±100 the full control effect; nearly all actives have a fitted effect of over 65% in size
# Target sequence (P08659 whole entry, looked up): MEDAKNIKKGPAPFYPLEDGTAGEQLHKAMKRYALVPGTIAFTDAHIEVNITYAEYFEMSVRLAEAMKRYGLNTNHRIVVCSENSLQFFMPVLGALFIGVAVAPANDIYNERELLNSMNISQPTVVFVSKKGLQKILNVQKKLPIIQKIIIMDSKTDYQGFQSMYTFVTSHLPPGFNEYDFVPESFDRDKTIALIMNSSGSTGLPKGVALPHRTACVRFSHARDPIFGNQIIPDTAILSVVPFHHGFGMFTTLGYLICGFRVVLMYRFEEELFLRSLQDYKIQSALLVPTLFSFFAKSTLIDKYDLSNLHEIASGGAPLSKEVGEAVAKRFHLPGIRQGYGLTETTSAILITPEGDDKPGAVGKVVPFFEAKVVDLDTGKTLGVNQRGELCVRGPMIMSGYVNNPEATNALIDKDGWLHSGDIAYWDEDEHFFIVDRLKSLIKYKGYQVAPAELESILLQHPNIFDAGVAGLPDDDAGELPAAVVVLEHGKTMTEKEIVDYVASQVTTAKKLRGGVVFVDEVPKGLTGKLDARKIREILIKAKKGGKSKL
#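 Luminescence read by CCD imager after adding enzyme (10nM final) to wells holding compound, titrated in qHTS. Substrates 10uM each D-luciferin and ATP; buffer 50mM Tris acetate pH 7.5, 10mM Mg acetate, Tween-20, BSA.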
# HEK293 tox: cytotoxic compounds in HEK 293 cells. hit rate 6.6% among 94,000. HEK 293 viability, ATP luminescence (CellTiter-Glo), 48-72 h. Potency, µM (titrated, usually from 115 µM), without a hit: at the highest dose activity change, negative = cytotoxicity, actives largely listed as inhibitors; further: on the % scale 0 is the no-effect control and ±100 the full control effect; nearly all actives have a fitted effect of over 60% in size
#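 Cells seeded first (HEK 293, 250 cells/well), then compound added by pintool. Incubation ran 48 or 72 hr at 37 degree Celsius. CellTiter-Glo was added and luminescence imaged after 10 min at room temperature.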
# hNpr1 antagonist: blocks ANP-stimulated signaling of human Npr1 receptor | Potency, µM (top dose mostly 46.3 µM), for the others: at the highest dose activity change, negative = inhibition, usual class: inhibitors | hit rate 1.6% among 76,000 | P16066 | HEK293 hNpr1 GloSensor cGMP, ANP-stimulated luminescence; calls by dose curve; further: on the % scale 0 is the no-effect control and ±100 the full control effect; nearly all actives have a fitted effect of over 60% in size
#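 Compound pre-incubated 30 min at room temperature on GloSensor-loaded HEK293 cells stably carrying hNpr1 and the pGS-40F cGMP biosensor. Stimulation uses hNppA at 0.1 nM final; luminescence is taken at baseline and 20 min post-agonist.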
# Npr1 antag conf: confirmation of human Npr1 natriuretic peptide receptor antagonists; shares compounds with hNpr1 antagonist; HEK293 hNpr1 cGMP GloSensor luminescence, ANP-stimulated; Potency, µM (top dose mostly 57.6 µM), inactives show at the top dose activity change, negative = inhibition, actives largely listed as inhibitors; hit rate 76% among 1,400; AID 1347044; calls by dose curve; further: nearly all actives have a fitted effect of over 70% in size
# Npr2 selectivity: hNpr2 antagonism, selectivity versus Npr1; HEK293 hNpr2 GloSensor cGMP luminescence, CNP-stimulated; Potency, µM (top dose mostly 57.6 µM), for the others: at the top dose activity change, negative = inhibition, actives largely listed as inhibitors; shares compounds with hNpr1 antagonist; hit rate 67% among 1,400; calls by dose curve; further: nearly all actives have a fitted effect of over 70% in size
# FLuc inh counter: FLuc enzyme inhibition, Npr1 counter-screen; shares compounds with hNpr1 antagonist; purified FLuc enzyme, luminescence, Km substrate; Potency, µM (top dose mostly 57.6 µM), without a hit: at the top dose activity change, negative = inhibition, actives largely listed as inhibitors; hit rate 0.7% among 1,400; AID 1347047; further: 0% is about no effect
# GloSensor ctrl: counter-screen for Npr1 antagonists: GloSensor control cell line; shares compounds with hNpr1 antagonist; HEK293 GloSensor cGMP, SNP-stimulated, luminescence; Potency, µM (highest dose often 57.6 µM), without a hit: top-dose activity change, negative = inhibition, most hits filed as inhibitors; hit rate 69% among 1,400; AID 1347051; calls by dose curve; further: on the % scale 0 is the no-effect control and ±100 the full control effect; nearly all actives have a fitted effect of over 70% in size
# * hit, by the source's call; i = inactive; ? = inconclusive; . = no result shown; ! = not active in a repeat; [ ] = dose if it differs, or a comment. Compounds with a hit are over-represented: about 10% of the library has one in this group of screens. Unless noted, the call rests on the fitted dose curve; in most records, active means well fitted curve in the direction sought with a large enough effect; inconclusive means small, poorly fitted or top-dose-only effect, or another doubt; inactive means no such curve, though single readings can be large; an effect the other way counts as inactive or inconclusive. Potency means the concentration at half of the fitted maximal effect.
SMILES,GPT2 inhibitor,3T3 cytotox,FLuc inh,HEK293 tox,hNpr1 antagonist,Npr1 antag conf,Npr2 selectivity,FLuc inh counter,GloSensor ctrl
O=C1COc2ccc(OCc3ccc(F)cc3)nc2CN1CCOc1ccccc1,-14%[88.5 µM],?,i,?,32µM*,35µM*,35µM*,-3%[86.2 µM],28µM*
COc1ccc(-c2noc([C@@H]3C[C@H](NS(=O)(=O)c4ccc5ccccc5c4)CN3C)n2)cc1,0%,?,i,?,20µM*,24µM*,24µM*,?,19µM*
C[C@@H](NC(=O)C1CC1)c1c(-c2ccc(F)cc2)noc1C(=O)O,-10%[88.5 µM],-12%[138 µM],i,-12%[172 µM],1%[70.6 µM],.,.,.,.
Clc1ccc2nc(N3CCC(NCCc4cccnc4)CC3)sc2c1,-3%,18µM*,i,14µM*,13µM*,24µM*,24µM*,-28%,22µM*
COc1ccc(Nc2ncncc2-c2nc(-c3ccccc3)no2)cc1OC,i,-2%,i,-8%,-21%,.,.,.,.
COc1ccccc1CCC(=O)N1CCC2(CC1)N=C(c1cccc(Br)c1)NO2,4%,?,i,?,-26%,?,?,3%,-30%
Cc1nc2cccnc2n1CC1CCCN(S(=O)(=O)c2ccc(C(C)C)cc2)C1 (stereo not given),2%,?,i,?,?,27µM*,?,4%,24µM*
Cc1ccc(OCCC2CCN(C(=O)CCCC(=O)n3nc(C)c4ccccc43)C2)cc1 (stereo not given),i,?,i,40µM*,10µM*,11µM*,14µM*,0%,11µM*
O=C(N[C@H](c1ccccn1)C1CC(O)C1)C1(c2ccc(Cl)cc2)CCC1 (stereo not given in full),-3%[11.5 µM],-19%,i,?,?,?,19µM*,1%,1%
Cc1ccc(OCC(=O)N2CCCCCC2c2nnc(-c3ccccc3)o2)cc1 (stereo not given),i,?,i,?,4%,.,.,.,.
CC1(C)[C@H](Cc2cc(CN3CCN(c4ccccc4)CC3)on2)C[C@@H]1NC(=O)Nc1ccc(F)cc1,?,?,i,?,13µM*,19µM*,22µM*,3%,19µM*
CCOC(=O)c1cccnc1,i,.,.,.,.,.,.,.,.
COC(=O)c1cccc(NC(=S)N[C@@H]2C=C[C@@H](c3c(C)nn(-c4ccc(F)cc4)c3C)C2)c1,-14%,?,i,32µM*,?,22µM*,?,-23%,22µM*
O=C(NC1CCN(Cc2ccc(-c3ccsc3)cc2)C1)c1ccccc1F (stereo not given),-2%,?,.,?,.,.,.,.,.
COCc1ccc2c(c1)c(OC(C)(C)C(=O)NCCc1ccccn1)nn2Cc1ccccc1,1%,?,i,?,-11%,.,.,.,.
CN1C[C@@H](NC(=O)c2ccc(F)cc2)C[C@H]1c1nc(-c2ccccc2)no1,-10%[88.5 µM],-13%[174 µM],?,?,-8%[70.6 µM],.,.,.,.
COCc1nc(C2CCN(S(=O)(=O)c3cccc(OC)c3)C2)no1 (stereo not given),i,-18%,i,?,-7%,.,.,.,.
